Experimental data: PubChem BioAssay (Tox21)
Records with an inconclusive call do not appear. Where a call stands in place of a potency, no number is given. The source holds several records for some structures; these can differ, active in one and inactive in another. Calls of active or inactive are those of the source. Calls come from the whole dose curve; as a rule, active = well fitted cell-killing curve with a large enough effect in the repeat runs (not every such curve was filed as active); inconclusive = weak or mixed curves, or effect the other way; inactive = no such curve, though single readings can be large or run the other way.

Experiment: qHTS assay to identify small molecule antagonists of the estrogen related receptor signaling pathway with the pleiotropic PPARgamma coactivator (PGC) from Tox21 10K library - cell viability counter screen (AID 1224840); note: nearly all actives have a fitted effect of over 40% in size
Settings: PGC/ERR reporter cells viability, CellTiter-Fluor, 17.5 h; series mostly up to 92.4 µM
From the text: National Center for Advancing Translational Sciences [NCATS]
NIH Chemical Genomics Center [NCGC]
U.S. Environmental Protection Agency [EPA]
National Institutes of Environmental Health Sciences [NIEHS]
National Toxicology Program [NTP]
U.S. Food and Drug Administration [FDA]
Estrogen related receptors (ERRs), the first orphan nuclear receptors discovered, play an important role in the control of cellular energy metabolism. ERRs are required for high-energy production in response to the environmental challenges. The pleiotropic PPARgamma coactivator (PGC) is a major partner of ERR and a key regulator in energy homeostasis. Together they have been implicated in the etiology of metabolic disorders such as Type 2 diabetes and metabolic syndrome. ERR-alpha was also identified as an adverse marker for breast cancer progression; ERR-alpha-positive tumors have a poor prognosis. To screen and to identify environmental compounds that perturb the ERR and PGC/ERR signaling pathways could provide valuable information for potential therapeutic or preventive measures in the treatment of metabolic disease. To differentiate true PGC/ERR antagonists or agonist from cytotoxic substances, the assay is multiplexed with cell viability assay.
Tox21 Assay Protocol Summary:
The PGC/ERR cells were dispensed at 2,000 cells/5 ul/well in 1536-well white plates using a Multidrop dispenser. After the assay plates were incubated at a 37 C/5% CO2 incubator for 6 hours, 23 nL of compounds dissolved in DMSO, positive and negative controls or DMSO only was transferred to the assay plate by a pin tool. The plates were incubated at 37 C for 17.5 hours. 1 ul/well of CellTiter-Fluor reagent was added into the assay plates using a Flying Reagent Dispenser. After 30-minute incubation at 37 C/5% CO2, the fluorescence intensity in the plates was measured using a ViewLux plate reader.
Potency is the fitted concentration of half-maximal effect.

Structure (SMILES)	Potency
O=[N+]([O-])c1ccc([As](=O)(O)O)cc1	inactive
CC(=O)C=C(C)C	inactive
Cc1cccc([N+](=O)[O-])c1	inactive
Cc1[nH]c(=O)n(C(C)(C)C)c(=O)c1Cl	inactive
CC(C)NC(=O)N1CC(=O)N(c2cc(Cl)cc(Cl)c2)C1=O	inactive
CC(C#N)CCC#N (stereo not given)	inactive
O=C(O)c1ccccn1	inactive
OCCN(CCO)CCO	inactive
CCOC(=O)c1ccccc1C(=O)OCC	inactive
CC(C)C1(C)N=C(c2nc3ccccc3cc2C(=O)O)NC1=O (stereo not given)	inactive
C#CC(C)(C)NC(=O)c1cc(Cl)cc(Cl)c1	inactive
CN(C)[C@@H]1C(=O)C(C(N)=O)=C(O)[C@@]2(O)C(=O)C3=C(O)c4c(O)cccc4[C@@](C)(O)[C@H]3C[C@@H]12	inactive
CCCCOC(=O)c1ccccc1C(=O)OCCCC	inactive
CC1C=[C-]C=C1.[C-]#[O+].[C-]#[O+].[C-]#[O+].[Mn]	inactive
Clc1ccccc1Cl	inactive
COC(=O)NS(=O)(=O)c1ccc(N)cc1	inactive
CCNc1nc(NC(C)C)nc(SC)n1	inactive
CCOP(=S)(OCC)SCCSCC	inactive
CCCN(CCC)N=O	inactive
CC(C)(C)OOC(C)(C)C	inactive

Structure (SMILES)	Potency
C=C(C)CCl	inactive
Nc1ccc(Oc2ccc(N)cc2)cc1	inactive
CNC(=O)Oc1ccccc1OC(C)C	inactive
CCCCN(CC)C(=O)SCCC	inactive
CCC(C)(CC)c1cc(NC(=O)c2c(OC)cccc2OC)on1	inactive
CCNc1nc(NC(C)(C)C)nc(SC)n1	inactive
c1ccc(-c2ccccc2)cc1	inactive
CC(C)OC(=O)Nc1ccccc1	inactive
CCc1cccc(C)c1N(C(=O)CCl)C(C)COC (stereo not given)	inactive
COc1ccc2c3c1O[C@H]1[C@@H](O)C=C[C@H]4[C@@H](C2)N(C)CC[C@@]341	42.6 µM (active) and inactive
NCCc1ccc(O)cc1	inactive
Cc1cc(Cl)ccc1O	inactive
CC(C)C#N	inactive
COCCl	inactive
C[C@]12CC[C@H]3[C@@H](CC[C@@]45O[C@@H]4C(O)=C(C#N)C[C@]35C)[C@@H]1CC[C@@H]2O	inactive
c1ccc(OP(Oc2ccccc2)Oc2ccccc2)cc1	inactive
CCC[CH2][Sn]([Cl])([Cl])[Cl]	inactive
CCC12COCN1COC2	inactive
O=Cc1cccc(Oc2ccccc2)c1	inactive
ClCCBr	inactive
